{
  "source": "the supplement of paper PMC10646978",
  "data": [
    {"system": "RAW-Dual (murine macrophage reporter line)", "assay": "viability score (confluency relative to resting cells, overnight) (fraction); higher = more viable, active = viable (0.7 or more)", "settings": "modulator concentration 10 µM", "procedure,_shortened": "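RAW-Dual macrophages in 384-well plates were treated overnight with compound at 10 μM final. IncuCyte imaging recorded confluency, and IncuCyte software built two confluency masks across every imaged well. The viability score expresses confluency relative to resting cells and was judged against a cutoff, which a compound met only if both masks exceeded 70% of resting cells.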", "values": [
      {"smiles": "Cc1cnc2c(c1NCCCO)c(=O)n(C)c(=O)n2C", "viability score": "0.995 (active)"},
      {"smiles": "CN(C)CCC=C1c2ccccc2C=Cc2ccccc21.Cl", "viability score": "0.918 (active)"},
      {"smiles": "Cc1cn2c(nc1=O)OC1C(O)C(CO)OC12", "note": "(configuration not stated)", "viability score": "1.03 (active)"},
      {"smiles": "CC1(C)CC(=O)C2=C(C1)OC(N)=C(C#N)C21CCCCC1", "viability score": "1 (active)"},
      {"smiles": "Cc1ccc(OCCCOc2cccc3cccnc23)c(Br)c1", "viability score": "0.998 (active)"},
      {"smiles": "O=C(Cn1cnc([N+](=O)[O-])n1)Nc1cc(Oc2cccc(C(F)(F)F)c2)cc([N+](=O)[O-])c1", "viability score": "0.995 (active)"},
      {"smiles": "COc1ccc(S(=O)(=O)N2CCC(c3ccccc3)S(=O)(=O)CC2)cc1Cl", "note": "(configuration not stated)", "viability score": "0.999 (active)"}
    ]}
  ]
}
